Measured values reported in PubChem BioAssay AID1159580 (chemical genetic matrix, 2015).
Several values for one entry are separate records, joined by “and”; a condition that tells them apart may be missing. Identical values can stand only once. The campaign covered roughly 5,500 compounds. About 2,000 (36%) were called active. Another 18% or so got no clear call; they are omitted. Cut-off read from the data, not from the text of the source: active = normalized growth mostly below about 0.91 (no sharp cut-off); inconclusive = no clear call, values can overlap the other calls; inactive = mostly above about 0.92. Some of the results follow.

Assay: chemical genetic growth profiling, strain panel (AID 1159580);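 note: tested at 20 µM; growth read once vehicle control cultures reached saturation at 30 °C; 1 = growth at the plate median or of vehicle wells; lower values mean less growth of the strain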
Conditions: S. cerevisiae deletion strains, growth OD

Measured: normalized growth

OCCN1CCN(CCCN2c3ccccc3Sc3ccc(Cl)cc32)CC1
inactive: locus YAL013W, strain DEP1, active compounds read low 1.02 and 1.01 | locus YAL021C, strain ccr4, active compounds read low 1 | locus YAL030W, strain snc1, active compounds read low 1.01 | locus YAL040C, strain CLN3, active compounds read low 0.984 | locus YBL061C, strain skt5, active compounds read low 0.996 | locus YBR009C, strain hhf1, active compounds read low 0.998 | locus YBR021W, strain FUR4, active compounds read low 0.988 | locus YBR023C, strain chs3, active compounds read low 0.996 | locus YBR171W, strain sec66, active compounds read low 1.01 | locus YBR229C, strain ROT2, active compounds read low 1.01 | locus YBR231C, strain swc5, active compounds read low 1 | locus YBR279W, strain paf1, active compounds read low 0.998 | locus YCL011C, strain gbp2, active compounds read low 0.997 | locus YCL016C, strain dcc1, active compounds read low 0.994 | locus YCL029C, strain bik1, active compounds read low 0.984 | locus YCL061C, strain MRC1 (second series), active compounds read low 1.01 | locus YCL061C, strain MRC1, active compounds read low 1 | locus YCL069W, strain vba3, active compounds read low 1.01 | locus YCR088W, strain abp1, active compounds read low 1.01 | locus YDL005C, strain med2, active compounds read low 1.01 | locus YDL035C, strain GPR1, active compounds read low 0.996 | locus YDL040C, strain nat1, active compounds read low 1 | locus YDL074C, strain BRE1, active compounds read low 0.955 | locus YDL101C, strain DUN1, active compounds read low 1.01 | locus YDL134C, strain PPH21, active compounds read low 1.02 | locus YDL185W, strain tfp1, active compounds read low 0.996 | locus YDL192W, strain arf1, active compounds read low 1.01 | locus YDR001C, strain nth1, active compounds read low 1 | locus YDR069C, strain doa4, active compounds read low 0.987 | locus YDR101C, strain arx1, active compounds read low 0.959 | locus YDR150W, strain NUM1, active compounds read low 1.03 | locus YDR159W, strain sac3, active compounds read low 1.01 | locus YDR162C, strain NBP2, active compounds read low 1 | locus YDR195W, strain ref2 1.12 | locus YDR297W, strain sur2, active compounds read low 0.997 | locus YDR318W, strain mcm21, active compounds read low 0.966 | locus YDR334W, strain swr1, active compounds read low 1 | locus YDR335W, strain msn5, active compounds read low 1 | locus YDR363W, strain ESC2, active compounds read low 0.995 | locus YDR388W, active compounds read low 0.979 | locus YDR392W, strain spt3, active compounds read low 0.998 | locus YDR502C, strain sam2, active compounds read low 0.96 | locus YEL003W, strain gim4, active compounds read low 0.988 | locus YEL037C, strain rad23, active compounds read low 1 | locus YEL061C, strain CIN8 (second series), active compounds read low 1 | locus YEL061C, strain CIN8, active compounds read low 1.01 | locus YER002W, strain NOP16, active compounds read low 1.04 | locus YER015W, strain faa2, active compounds read low 1 | locus YER016W, strain bim1, active compounds read low 1 | locus YER110C, active compounds read low 0.998 | locus YER111C, strain swi4, active compounds read low 1 | locus YER155C, strain BEM2 (second series), active compounds read low 0.971 | locus YER155C, strain BEM2, active compounds read low 1.03 | locus YER167W, strain BCK2, active compounds read low 1.01 | locus YFR010W, strain ubp6, active compounds read low 0.976 | locus YGL078C, strain dbp3, active compounds read low 0.994 | locus YGL086W, strain mad1, active compounds read low 0.993 | locus YGL167C, strain pmr1, active compounds read low 0.989 | locus YGL173C, strain kem1, active compounds read low 0.972 | locus YGL227W, strain vid30, active compounds read low 1.01 | locus YGL240W, strain doc1, active compounds read low 1.04 | locus YGL248W, strain PDE1, active compounds read low 1.02 | locus YGL253W, strain hxk2, active compounds read low 0.997 | locus YGR078C, strain PAC10, active compounds read low 0.997 and 0.999 | locus YGR135W, strain pre9, active compounds read low 0.958 | locus YGR229C, strain SMI1, active compounds read low 0.958 | locus YGR252W, strain gcn5, active compounds read low 0.931 | locus YHR013C, strain ard1, active compounds read low 0.995 | locus YHR027C, strain rpn1, active compounds read low 0.988 | locus YHR030C, strain SLT2, active compounds read low 1.02 and 0.987 | locus YHR079C, strain IRE1 (second series), active compounds read low 0.984 | locus YHR079C, strain IRE1, active compounds read low 0.993 | locus YHR094C, strain hxt1, active compounds read low 0.992 | locus YHR129C, strain ARP1, active compounds read low 1.01 | locus YHR142W, strain chs7, active compounds read low 1.01 | locus YHR200W, strain rpn10, active compounds read low 0.986 | locus YIL066C, strain RNR3, active compounds read low 0.998 | locus YIL073C, strain SPO22, active compounds read low 1.01 | locus YIL125W, strain kgd1, active compounds read low 0.991 | locus YIR030C, strain dcg1, active compounds read low 0.997 | locus YJL092W, strain hpr5, active compounds read low 1 | locus YJL095W, strain BCK1 (second series), active compounds read low 1 | locus YJL095W, strain BCK1, active compounds read low 0.977 and 0.981 | locus YJL115W, strain asf1, active compounds read low 1 | locus YJL129C, strain trk1, active compounds read low 1.01 | locus YJL134W, strain LCB3, active compounds read low 1.01 | locus YJL154C, strain vps35, active compounds read low 1.01 | locus YJL164C, strain tpk1, active compounds read low 0.988 | locus YJL166W, strain qcr8, active compounds read low 1.01 | locus YJL168C, strain set2, active compounds read low 0.991 | locus YJL187C, strain SWE1 (second series), active compounds read low 1 | locus YJL187C, strain SWE1, active compounds read low 1 | locus YJR043C, strain POL32, active compounds read low 1.02 | locus YJR066W, strain TOR1, active compounds read low 0.954
active: locus YAL026C, strain drs2, active compounds read low 0.674 | locus YDR137W, strain rgp1, active compounds read low 1.33 [resistant]
